Experimental findings from PubChem BioAssay (NCI) are described below.

What all share (assay): NCI-60 one-dose screen, 48 h (100 = growth as untreated, 0 = no growth, -100 = all killed)
The test system of test [1] is RPMI-8226 leukemia. Conditions: 10 µM unless noted.
Test [2] has as its system OVCAR-8 ovarian. The note with it: 10 µM unless noted.
Test [3] deals with OVCAR-5 ovarian. The note with it: 10 µM unless noted.
Test [4] has as its system OVCAR-4 ovarian. The note with it: 10 µM unless noted.
The test system of test [5] is SK-OV-3 ovarian. Conditions: 10 µM unless noted.
Test [6] has as its system IGROV1 ovarian. The note with it: 10 µM unless noted.
Test [7] deals with OVCAR-3 ovarian. Conditions: 10 µM unless noted.
In test [8] the test system is HS 578T breast. Conditions: 10 µM unless noted.
For test [9], the system named is NCI/ADR-RES ovarian. The note with it: 10 µM unless noted.
Test [10] deals with T-47D breast. Conditions: 10 µM unless noted.
Test [11] relates to BT-549 breast. The note with it: 10 µM unless noted.
Test [12] deals with MDA-MB-435 melanoma. Conditions: 10 µM unless noted.
For test [13], the system named is SW-620 colon. Conditions: 10 µM unless noted.
In test [14] the test system is MCF7 breast. Conditions: 10 µM.
Test [15] concerns HCT-116 colon. The note with it: 10 µM unless noted.
Test [16] concerns HCC-2998 colon. The note with it: 10 µM unless noted.
The test system of test [17] is KM12 colon. Conditions: 10 µM unless noted.

Molecules are shown by their SMILES. This is part of a sample that, as a whole, favours compounds with a hit. Of some 83,000 tested, about 20% had one in any assay.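 Values shown are percent growth following 48 h exposure of cells in 96-well plates to a single concentration of compound; below 10 was considered active.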 A number with no mark means an inactive call. Active and inactive are the calls of the source.

For `CCOC(=O)c1cc2c(n1Cc1cc(OC)cc(OC)c1)-c1oncc1CCC2`, the growth is 20.2% in [1]; 19.5% in test [2]; 58.9% in test [3]; 37.7% in test [4]; -0.349% (active) in [5]; -38.4% (active) in test [6]. For the same molecule, the growth in test [7] was -35.7% (active); in test [8], 21.5%; in [9], 6.97% (active); in [10] it was 66.8%; in [11] it was 25.2%; in test [12], -24.9% (active). The growth in [13] is 24.7%; in test [14], 12.5%; in test [15], 15.1%; in test [16] it was 19.3%; in test [17] it was 19.1%.
With `CCOC(=O)c1cnc2ccc(Cl)cc2c1NCCCN(C)C`, the growth in test [1] is -3.54% (active); in [2] it was -3.54% (active); in test [3] it was 53.8%; in test [4], -12.1% (active); in test [5] it was 14.5%; in [6] it was -16.2% (active). Moreover, the growth in test [7] was 18.8%; in test [8], 33%; in [9], 7.93% (active); in test [10], 14.6%; in [11], 31.6%; in [12] it was 19.6%. Also, the growth is 14.6% in [13]; 7.48% (active) in test [14]; 12.4% in test [15]; -13.2% (active) in test [16]; 17.5% in test [17].
As to `CCOc1cccc(/C=N/NC(=O)C(=O)Nc2cccc(C(F)(F)F)c2)c1O`, the growth in test [1] was 29%; in test [2], 25.6%; in [3], 47.4%; in test [4] it was 31%; in test [5], 49.2%; in [6], 25.3%. For the same molecule, the growth in test [7] is 29.3%; in test [8], 69.3%; in test [9], 9.74% (active); in test [10], 30.9%; in test [11] it was 45.4%; in [12] it was 49.6%. The growth was 32% in [13]; 11.8% in [14]; 32% in [15]; 5.43% (active) in [16]; 27.8% in test [17].
As for `Cc1cccc(NC(=O)c2sc3nc4c(cc3c2N)CCCC4)c1C`, the growth in test [1] is 7.76% (active); in test [2] it was 23%; in test [3], 44.1%; in test [4], 65.3%; in test [5], 32.5%; in test [6], 40.7%. The growth is -10.1% (active) in test [7]; 25.1% in test [8]; -15.8% (active) in [9]; 36.3% in [10]; 37.5% in [11]; -40.6% (active) in test [12]. The growth in test [13] is 23.7%; in test [14] it was 17.1%; in test [15] it was 14.8%; in test [16], 22.8%; in test [17], 8.85% (active).
On to `CCCCOCc1cc(CN2CCN(C)CC2)c(O)c2ncccc12`, for which the growth in [1] was 48.2%; in test [2] it was 27.1%; in test [3], 73%; in [4], 31.1%; in test [5], 42.5%; in test [6], 80.8%. The growth in test [7] was 23.9%; in test [8] it was 79.3%; in test [9], 5.45% (active); in [10], 67.3%; in test [11], 62%; in [12] it was 80.8%. Besides, the growth is 45.6% in test [13]; 27.2% in test [14]; 19.1% in [15]; 57.8% in test [16]; 40.6% in test [17].
Turning to `COc1cc2nc(-c3cccc4cccnc34)nc(NC3CCN(Cc4ccccc4)CC3)c2cc1OC`, the growth in [1] was -48.7% (active); in test [2], -55% (active); in test [3], -90.6% (active); in test [4], -91.1% (active); in test [5], -74.7% (active); in [6], -61.5% (active). For the same molecule, the growth in test [7] was -85.9% (active); in [8], -41.7% (active); in test [9], 6.52% (active); in [10], -64.4% (active); in [11], -65% (active); in test [12], -93.3% (active). In addition, the growth in test [13] is -74.8% (active); in test [14], -77.2% (active); in test [15] it was -63.7% (active); in test [16], -91% (active); in [17] it was -76% (active).
For `CC1=C(C(=O)OCC2CCN(C(=O)OC(C)(C)C)CC2)[C@H](c2cccc(C#N)c2)C2=C(CC(C)(C)CC2=O)N1`, the growth was 41.5% in test [1]; 46.9% in test [2]; 75.9% in [3]; 61.7% in [4]; 84% in test [5]; 47.8% in test [6]. In addition, the growth in test [7] was 58.3%; in test [8] it was 61.7%; in test [9] it was 50.6%; in [10] it was 69.8%; in [11], 65%; in [12] it was 50.3%. The growth in test [13] is 37.2%; in test [14], 40.8%; in test [15] it was 26.9%; in test [16], 70.8%; in test [17], 42.4%.
